# Test results taken from PubChem BioAssay (EPA / NIEHS).
# The source made the active and inactive calls. Rule for the calls: active = hit-call score of the fitted dose curve at least 0.9, where 1 is the maximum; inactive = score below 0.9.
# Columns and labels:
# Conditions in all cases: mRNA level, 48 h; actives raise or lower the signal
# [1] = read-out: ABC Transporter (ABCB1), ABCB1 (gene 5243); experiment: LTEA_HepaRG_ABCB1: Life Technologies and Expression Analysis (LTEA) Assay for ABC Transporter (ABCB1) using HepaRG (AID 2283460)
# In short: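 Human liver HepaRG line treated 48 h with up to 100 uM compound (eight half-log points, 0.5% DMSO); ABCB1 mRNA change fitted bidirectionally against DMSO controls.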
# [2] = read-out: growth arrest and DNA damage 45 (GADD45B), GADD45B (gene 4616); experiment: LTEA_HepaRG_GADD45B: Life Technologies and Expression Analysis (LTEA) Assay for growth arrest and DNA damage 45 (GADD45B) using HepaRG (AID 2283461)
# In short: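 HepaRG, ~100,000 cells/well, 48 h plating; serum-free induction medium; cpd 100 uM top, half-log x8, 0.5% DMSO, duplicate, 48 h; lysis in RLT, RNA isolation, qRT-PCR; norm ACTB/GAPDH/POLR2A; bidirectional fit vs DMSO.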
# [3] = read-out: ABC Transporter (ABCC3), ABCC3 (gene 8714); experiment: LTEA_HepaRG_ABCC3: Life Technologies and Expression Analysis (LTEA) Assay for ABC Transporter (ABCC3) using HepaRG (AID 2283462)
# In short: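 Human HepaRG, 48 h dosing, 8-pt half-log series from 100 uM, 0.5% DMSO vehicle, duplicates. ABCC3 mRNA by TaqMan qRT-PCR, housekeeping-normalized; bidirectional curve fit vs DMSO.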
# [4] = read-out: ABC Transporter (ABCB11), ABCB11 (gene 8647); experiment: LTEA_HepaRG_ABCB11: Life Technologies and Expression Analysis (LTEA) Assay for ABC Transporter (ABCB11) using HepaRG (AID 2283463)
# In short: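 Using HepaRG cultures held in 0.5% DMSO, chemicals were tested at half-log dilutions from 100 uM for 48 h. Induction or suppression of ABCB11 mRNA, normalized to ACTB, GAPDH and POLR2A, was fitted bidirectionally against vehicle.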
# [5] = read-out: ABC Transporter (ABCC2), ABCC2 (gene 1244); experiment: LTEA_HepaRG_ABCC2: Life Technologies and Expression Analysis (LTEA) Assay for ABC Transporter (ABCC2) using HepaRG (AID 2283464)
# In short: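 HepaRG, 48 h post-plating; serum-free induction medium; cpd 8-pt, 100 uM top, half-log, 0.5% DMSO, duplicate, 48 h. Readout: ABCC2 mRNA by qRT-PCR, norm. ACTB/GAPDH/POLR2A. Bidirectional fit vs DMSO baseline.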
# [6] = read-out: Broad substrate specificity ATP-binding cassette transporter ABCG2 (Homo sapiens) (UniProt Q9UNQ0); experiment: LTEA_HepaRG_ABCG2: Life Technologies and Expression Analysis (LTEA) Assay for ABC Transporter (ABCG2) using HepaRG (AID 2283465)
# In short: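 Gene expression of ABCG2 in HepaRG liver cells is quantified by qRT-PCR following 48 h exposure across an eight-point series topping at 100 uM. Values come from bidirectional fitting relative to DMSO vehicle.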
# [7] = read-out: ATP-citrate lyase (ACLY), ACLY (gene 47); experiment: LTEA_HepaRG_ACLY: Life Technologies and Expression Analysis (LTEA) Assay for ATP-citrate lyase (ACLY) using HepaRG (AID 2283466)
# In short: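 ACLY expression changes in human HepaRG liver cells are quantified by qRT-PCR after 48 h exposure to test chemicals (maximum 100 uM, half-log steps). Values are fitted in both directions relative to 0.5% DMSO vehicle.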
# [8] = read-out: Peroxisomal acyl-coenzyme A oxidase 1 (ACOX1) gene, ACOX1 (gene 51); experiment: LTEA_HepaRG_ACOX1: Life Technologies and Expression Analysis (LTEA) Assay for Peroxisomal acyl-coenzyme A oxidase 1 (ACOX1) gene using HepaRG (AID 2283467)
# In short: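 Human HepaRG hepatic cultures, 48 h treatment with test chemicals up to 100 uM. ACOX1 expression read by qRT-PCR relative to 0.5% DMSO vehicle.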
# [9] = read-out: Alkaline Phosphatase, Placental (ALPP) gene, ALPP (gene 250); experiment: LTEA_HepaRG_ALPP: Life Technologies and Expression Analysis (LTEA) Assay for Alkaline Phosphatase, Placental (ALPP) gene using HepaRG (AID 2283468);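 for AC50: differentiated human HepaRG liver cells in serum-free induction medium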
# In short: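 HepaRG, 48 h plating then 48 h dosing, serum-free induction medium, 0.5% DMSO. 8 conc, half-log, max 100 uM, duplicates. Endpoint: ALPP transcript by qRT-PCR, housekeeping-normalized; gain or loss fitted vs DMSO.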
# [10] = read-out: Bcl-2 (BAD) gene, BAD (gene 572); experiment: LTEA_HepaRG_BAD: Life Technologies and Expression Analysis (LTEA) Assay for Bcl-2 (BAD) gene using HepaRG (AID 2283469)
# In short: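 Activity values reflect up- or down-regulation of BAD mRNA in human HepaRG hepatic cells treated 48 h in serum-free medium, with eight-point half-log dosing capped at 100 uM and 0.5% DMSO vehicle.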
# [11] = read-out: Bcl-2 (BAX) gene, BAX (gene 581); experiment: LTEA_HepaRG_BAX: Life Technologies and Expression Analysis (LTEA) Assay for Bcl-2 (BAX) gene using HepaRG (AID 2283470)
# In short: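 Human HepaRG cells treated in duplicate for 48 h across eight concentrations (max 100 uM, 0.5% DMSO); BAX expression measured by qRT-PCR.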
# [12] = read-out: adenosine kinase (ADK) gene, ADK (gene 132); experiment: LTEA_HepaRG_ADK: Life Technologies and Expression Analysis (LTEA) Assay for adenosine kinase (ADK) gene using HepaRG (AID 2283471)
# In short: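 Read-out is ADK transcript level measured by qRT-PCR and normalised to three housekeeping genes. Cells are human HepaRG, dosed for 48 h at up to 100 uM in 0.5% DMSO. Gain or loss of signal is fitted against DMSO controls.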
# [13] = read-out: Alpha-fetoprotein (AFP) gene, AFP (gene 174); experiment: LTEA_HepaRG_AFP: Life Technologies and Expression Analysis (LTEA) Assay for Alpha-fetoprotein (AFP) gene using HepaRG (AID 2283472)
# In short: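 Measures AFP mRNA change in HepaRG after 48 h chemical exposure (8 half-log concentrations, highest 100 uM, 0.5% DMSO). Fold change relative to DMSO, fitted in both directions.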
# BCL2L11 (gene 10018) = experiment: LTEA_HepaRG_BCL2L11: Life Technologies and Expression Analysis (LTEA) Assay for Bcl-2 (BCL2L11) gene using HepaRG (AID 2283473)
# In short: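 Read-out is BCL2L11 transcript level by qRT-PCR, normalized to three housekeeping genes and fitted bidirectionally against 0.5% DMSO vehicle. HepaRG cells received chemicals for 48 h in serum-free induction medium, 100 uM down in half-log dilutions.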
# [14] = read-out: Apolipoprotein A-V (APOA5) gene, APOA5 (gene 116519); experiment: LTEA_HepaRG_APOA5: Life Technologies and Expression Analysis (LTEA) Assay for Apolipoprotein A-V (APOA5) gene using HepaRG (AID 2283474)
# In short: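 Readout is APOA5 transcript level by qRT-PCR on Fluidigm dynamic arrays, normalized to three housekeeping genes. HepaRG cultures received chemicals for 48 h at up to 100 uM (half-log steps, 0.5% DMSO), with gain or loss scored relative to DMSO.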
# [15] = read-out: Apoptosis regulator Bcl-2 (Homo sapiens) (UniProt P10415); experiment: LTEA_HepaRG_BCL2: Life Technologies and Expression Analysis (LTEA) Assay for Bcl-2 gene using HepaRG (AID 2283475);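 note: BCL2 transcript by TaqMan qRT-PCR normalised to ACTB GAPDH and POLR2A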
# In short: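 Each chemical was tested in duplicate on HepaRG cultures held in serum-free induction medium for 48 h, highest concentration 100 uM with half-log dilutions. Transcript levels came from multiplexed qRT-PCR, normalised to housekeeping genes; activity was scored in either direction relative to DMSO.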
# [16] = read-out: Bcl-2 (BID) gene, BID (gene 637); experiment: LTEA_HepaRG_BID: Life Technologies and Expression Analysis (LTEA) Assay for Bcl-2 (BID) gene using HepaRG (AID 2283476)
# In short: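 Assay used HepaRG hepatic cells treated 48 h in serum-free medium with half-log dilutions from 100 uM. Endpoint: BID mRNA, qRT-PCR, normalized to ACTB/GAPDH/POLR2A.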
# Caspase-3 (Homo sapiens) = Caspase-3 (Homo sapiens) (UniProt P42574); experiment: LTEA_HepaRG_CASP3: Life Technologies and Expression Analysis (LTEA) Assay for cysteine-aspartic acid protease (CASP3) using HepaRG (AID 2283477)
# In short: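 Read-out is CASP3 mRNA level by TaqMan qRT-PCR in human HepaRG cells after 48 h chemical exposure. Eight half-log concentrations topping at 100 uM were tested in 0.5% DMSO; gain or loss was fitted relative to DMSO.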
# [17] = read-out: Cytochrome P450 (CYP24A1), CYP24A1 (gene 1591); experiment: LTEA_HepaRG_CYP24A1: Life Technologies and Expression Analysis (LTEA) Assay for Cytochrome P450 (CYP24A1) using HepaRG (AID 2283478)
# In short: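 HepaRG, 48 h chemical exposure, 8-pt half-log CRC from 100 uM, 0.5% DMSO vehicle, duplicates. Endpoint: CYP24A1 mRNA by Fluidigm TaqMan qRT-PCR, normalized ACTB/GAPDH/POLR2A; gain/loss fit vs DMSO.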
# [18] = read-out: Cytochrome P450 (CYP1A2), CYP1A2 (gene 1544); experiment: LTEA_HepaRG_CYP1A2: Life Technologies and Expression Analysis (LTEA) Assay for Cytochrome P450 (CYP1A2) using HepaRG (AID 2283479)
# In short: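 CYP1A2 transcript induction or loss, quantified by Fluidigm qRT-PCR against three housekeeping genes, was fitted bidirectionally against 0.5% DMSO controls. Human HepaRG cells received eight half-log concentrations from 100 uM over 48 h.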
# Chain of Apoptosis regulator Bcl-2 (Homo sapiens) (P10415 whole entry, looked up): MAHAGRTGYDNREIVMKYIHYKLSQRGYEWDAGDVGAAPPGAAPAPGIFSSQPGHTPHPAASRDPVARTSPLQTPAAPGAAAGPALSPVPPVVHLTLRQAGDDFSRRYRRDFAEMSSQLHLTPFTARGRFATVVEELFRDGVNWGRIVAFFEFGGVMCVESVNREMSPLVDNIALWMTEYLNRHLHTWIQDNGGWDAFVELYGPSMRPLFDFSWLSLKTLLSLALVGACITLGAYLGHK
# Chain of Broad substrate specificity ATP-binding cassette transporter ABCG2 (Homo sapiens) (Q9UNQ0 whole entry, looked up): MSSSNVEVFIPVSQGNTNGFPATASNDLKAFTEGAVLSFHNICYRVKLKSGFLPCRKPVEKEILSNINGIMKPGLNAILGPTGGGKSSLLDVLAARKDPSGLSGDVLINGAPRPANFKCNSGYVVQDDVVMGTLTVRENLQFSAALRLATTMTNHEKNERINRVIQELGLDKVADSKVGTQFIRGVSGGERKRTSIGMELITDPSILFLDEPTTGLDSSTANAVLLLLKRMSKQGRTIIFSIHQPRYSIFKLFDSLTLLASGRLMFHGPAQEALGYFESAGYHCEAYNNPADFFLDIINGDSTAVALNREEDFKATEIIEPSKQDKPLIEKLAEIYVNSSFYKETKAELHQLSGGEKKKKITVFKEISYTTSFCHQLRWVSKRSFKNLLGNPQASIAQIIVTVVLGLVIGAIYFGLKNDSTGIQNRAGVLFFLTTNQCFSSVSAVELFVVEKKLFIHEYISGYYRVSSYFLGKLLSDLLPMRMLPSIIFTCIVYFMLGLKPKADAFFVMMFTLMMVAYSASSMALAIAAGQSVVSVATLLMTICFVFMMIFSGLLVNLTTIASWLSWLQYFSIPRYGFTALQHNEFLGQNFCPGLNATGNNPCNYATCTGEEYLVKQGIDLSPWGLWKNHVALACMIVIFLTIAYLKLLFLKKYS
# Chain of Caspase-3 (Homo sapiens) (P42574 whole entry, looked up): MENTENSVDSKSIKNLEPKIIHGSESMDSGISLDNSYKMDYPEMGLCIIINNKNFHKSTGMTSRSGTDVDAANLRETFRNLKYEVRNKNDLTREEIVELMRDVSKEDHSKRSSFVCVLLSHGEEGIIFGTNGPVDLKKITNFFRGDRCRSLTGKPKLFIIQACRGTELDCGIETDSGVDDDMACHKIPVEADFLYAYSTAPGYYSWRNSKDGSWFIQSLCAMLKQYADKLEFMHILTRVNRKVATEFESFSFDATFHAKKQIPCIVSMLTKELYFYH
structure (smiles),measurement,setting,value
CNC(=O)Oc1cccc2ccccc12,outcome,[1],inactive
same,outcome,[2],inactive
same,outcome,[3],inactive
same,outcome,[4],inactive
same,outcome,[5],inactive
same,outcome,[6],inactive
same,outcome,[7],inactive
same,outcome,[8],inactive
same,outcome,[9],inactive
same,outcome,[10],inactive
same,outcome,[11],inactive
same,outcome,[12],inactive
same,outcome,[13],inactive
same,outcome,BCL2L11 (gene 10018),inactive
same,outcome,[14],inactive
same,outcome,[15],inactive
same,outcome,[16],inactive
same,outcome,Caspase-3 (Homo sapiens),inactive
same,AC50,[17],0.0808 µM (active)
same,outcome,[18],inactive
CO/N=C(/C1=NOCCO1)c1ccccc1Oc1ncnc(Oc2ccccc2Cl)c1F,outcome,[1],inactive
same,AC50,[2],29.7 µM (active)
same,AC50,[3],6.69 µM (active)
same,AC50,[4],29.2 µM (active)
same,AC50,[5],50 µM (active)
same,AC50,[6],8.72 µM (active)
same,AC50,[7],12.5 µM (active)
same,AC50,[8],15.4 µM (active)
same,AC50,[9],5.39 µM (active)
same,outcome,[10],inactive
same,AC50,[11],31.3 µM (active)
same,outcome,[12],inactive
same,AC50,[13],18.2 µM (active)
same,AC50,BCL2L11 (gene 10018),27.7 µM (active)
same,AC50,[14],23.6 µM (active)
same,AC50,[15],29.7 µM (active)
same,outcome,[16],inactive
same,outcome,Caspase-3 (Homo sapiens),inactive
same,outcome,[17],inactive
same,AC50,[18],13.1 µM (active)
N#Cc1c[nH]cc1-c1cccc2c1OC(F)(F)O2,outcome,[1],inactive
same,AC50,[2],27.1 µM (active)
same,outcome,[3],inactive
same,AC50,[4],44.8 µM (active)
same,outcome,[5],inactive
same,AC50,[6],50 µM (active)
same,outcome,[7],inactive
same,outcome,[8],inactive
same,AC50,[9],10 µM (active)
same,outcome,[10],inactive
same,AC50,[11],23.3 µM (active)
same,outcome,[12],inactive
same,AC50,[13],73.3 µM (active)
same,AC50,BCL2L11 (gene 10018),20.9 µM (active)
same,outcome,[14],inactive
same,outcome,[16],inactive
same,outcome,Caspase-3 (Homo sapiens),inactive
same,outcome,[17],inactive
same,AC50,[18],21.3 µM (active)
O=C(Nc1ccccc1-c1ccc(Cl)cc1)c1cccnc1Cl,outcome,[1],inactive
same,outcome,[2],inactive
same,outcome,[3],inactive
same,AC50,[4],0.921 µM (active)
same,outcome,[5],inactive
same,outcome,[6],inactive
same,outcome,[7],inactive
same,outcome,[8],inactive
same,outcome,[9],inactive
same,outcome,[10],inactive
same,outcome,[11],inactive
same,outcome,[12],inactive
same,AC50,[13],52.5 µM (active)
same,outcome,BCL2L11 (gene 10018),inactive
same,outcome,[14],inactive
same,outcome,[15],inactive
same,outcome,[16],inactive
same,outcome,Caspase-3 (Homo sapiens),inactive
same,outcome,[17],inactive
same,outcome,[18],inactive
O=C1C2CC=CCC2C(=O)N1SC(Cl)(Cl)Cl (centres undefined),outcome,[1],inactive
same,outcome,[2],inactive
same,outcome,[3],inactive
same,AC50,[4],57.6 µM (active)
same,outcome,[5],inactive
same,outcome,[6],inactive
same,outcome,[7],inactive
same,outcome,[8],inactive
same,AC50,[9],10.8 µM (active)
same,outcome,[10],inactive
same,outcome,[11],inactive
same,outcome,[12],inactive
same,outcome,[13],inactive
same,outcome,BCL2L11 (gene 10018),inactive
same,outcome,[14],inactive
same,outcome,[15],inactive
same,outcome,[16],inactive
same,outcome,Caspase-3 (Homo sapiens),inactive
same,outcome,[17],inactive
same,outcome,[18],inactive
